From article PMC12820563, “FoxP3 forms a head-to-head dimer in vivo and stabilizes its multimerization on adjacent microsatellites” come the findings set out here.

Whole data set: some 16,000 sequences, median “rpm ratio (pull-down/input)” near 0.5, cut for the highest 2% near 5.5. The entries come from a sample that favours the highest values as a whole.

The assay concerns the target T1, MBP-FoxP3dN (Mus musculus, UniProt Q99JB6 188-423).
T1 sequence: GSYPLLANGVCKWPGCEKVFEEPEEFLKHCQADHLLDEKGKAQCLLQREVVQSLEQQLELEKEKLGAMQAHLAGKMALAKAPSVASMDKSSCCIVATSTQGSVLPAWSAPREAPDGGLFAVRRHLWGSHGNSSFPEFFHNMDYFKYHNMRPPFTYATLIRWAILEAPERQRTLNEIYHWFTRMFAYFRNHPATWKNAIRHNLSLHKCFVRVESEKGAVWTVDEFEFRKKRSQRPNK
As to the kind of experiment: PD-seq (MBP pull-down with sequencing); 20 mM Tris-HCl pH 7.5, 100 mM NaCl, 1.5 mM MgCl2, 0.4 uM protein, 0.1 uM dsDNA library, 30 min, room temperature, amylose pull-down; high values mean tight binding. The following applies: protein: recombinant; tags: His6-MBP; chain copies: 2; dsDNA, one strand shown. An outline of the steps:
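Mouse FoxP3 or FoxP1 fragment lacking the N-terminus, His6-MBP-tagged and expressed in E. coli, was incubated at 0.4 µM with 0.1 µM Klenow-filled degenerate double-stranded DNA library for 30 min at room temperature in Tris pH 7.5 buffer with NaCl and MgCl2. Complexes captured on amylose resin were washed three times and their DNA sequenced on Illumina. Binding is reads-per-million enrichment of pull-down over input, replicates pooled.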
Turning to “GATGATTGTTCTCCCAGCTGATGAATTGTACGTATCGAGTAAACAAATTTTCCTAATCTTTCTGTTCAAGCGCCATCTAC”, the binding signal was 0.769 RPM ratio (pull-down/input). Turning to “GATGATTGTTCTCCCAGCTGATGAATTTCCGCCTTCGAGTAAACAAATTTTCCTAATCTTTCTGTTCAAGCGCCATCTAC”, the binding signal was 3.28 RPM ratio (pull-down/input). Next, “GATGATTGTTCTCCCAGCTGATGAATTTATTTGTTCGAGTAAACAAATTTTCCTAATCTTTCTGTTCAAGCGCCATCTAC”: 6.33 RPM ratio (pull-down/input); “GATGATTGTTCTCCCAGCTGATGAATTGGTCTCTTCGAGTAAACAAATTTTCCTAATCTTTCTGTTCAAGCGCCATCTAC”: 0.388 RPM ratio (pull-down/input).

For the sequence “GATGATTGTTCTCCCAGCTGATGAATTGGTTACCTCGAGTAAACAAATTTTCCTAATCTTTCTGTTCAAGCGCCATCTAC”, the binding signal was 0.673 RPM ratio (pull-down/input). Next, “GATGATTGTTCTCCCAGCTGATGAATTTCTATGCTCGAGTAAACAAATTTTCCTAATCTTTCTGTTCAAGCGCCATCTAC”: 0.385 RPM ratio (pull-down/input); “GATGATTGTTCTCCCAGCTGATGAATTGCCCTCCTCGAGTAAACAAATTTTCCTAATCTTTCTGTTCAAGCGCCATCTAC”: 0.471 RPM ratio (pull-down/input).

For the sequence “GATGATTGTTCTCCCAGCTGATGAATTTGCCTCCTCGAGTAAACAAATTTTCCTAATCTTTCTGTTCAAGCGCCATCTAC”, the binding signal was 2.37 RPM ratio (pull-down/input). Next, “GATGATTGTTCTCCCAGCTGATGAATTGGTATGGTCGAGTAAACAAATTTTCCTAATCTTTCTGTTCAAGCGCCATCTAC”: 1.45 RPM ratio (pull-down/input); “GATGATTGTTCTCCCAGCTGATGAATTTCGCAACTCGAGTAAACAAATTTTCCTAATCTTTCTGTTCAAGCGCCATCTAC”: 5.53 RPM ratio (pull-down/input). With “GATGATTGTTCTCCCAGCTGATGAATTAGCACTTTCGAGTAAACAAATTTTCCTAATCTTTCTGTTCAAGCGCCATCTAC”, the binding signal is 0.435 RPM ratio (pull-down/input). Next, “GATGATTGTTCTCCCAGCTGATGAATTTAGTTAGTCGAGTAAACAAATTTTCCTAATCTTTCTGTTCAAGCGCCATCTAC”: 2.54 RPM ratio (pull-down/input). Next, “GATGATTGTTCTCCCAGCTGATGAATTCTATAGGTCGAGTAAACAAATTTTCCTAATCTTTCTGTTCAAGCGCCATCTAC”: 0.372 RPM ratio (pull-down/input); “GATGATTGTTCTCCCAGCTGATGAATTTCGCAATTCGAGTAAACAAATTTTCCTAATCTTTCTGTTCAAGCGCCATCTAC”: 4.55 RPM ratio (pull-down/input); “GATGATTGTTCTCCCAGCTGATGAATTATTTATGTCGAGTAAACAAATTTTCCTAATCTTTCTGTTCAAGCGCCATCTAC”: 2.12 RPM ratio (pull-down/input). Next, “GATGATTGTTCTCCCAGCTGATGAATTATGTTTTTCGAGTAAACAAATTTTCCTAATCTTTCTGTTCAAGCGCCATCTAC”: 6.33 RPM ratio (pull-down/input).

For “GATGATTGTTCTCCCAGCTGATGAATTCCGCATCTCGAGTAAACAAATTTTCCTAATCTTTCTGTTCAAGCGCCATCTAC”, the binding signal was 6.95 RPM ratio (pull-down/input). Next, “GATGATTGTTCTCCCAGCTGATGAATTGCGGTATTCGAGTAAACAAATTTTCCTAATCTTTCTGTTCAAGCGCCATCTAC”: 1.67 RPM ratio (pull-down/input). Next, “GATGATTGTTCTCCCAGCTGATGAATTTCCTGCATCGAGTAAACAAATTTTCCTAATCTTTCTGTTCAAGCGCCATCTAC”: 0.719 RPM ratio (pull-down/input); “GATGATTGTTCTCCCAGCTGATGAATTGGGTGTTTCGAGTAAACAAATTTTCCTAATCTTTCTGTTCAAGCGCCATCTAC”: 1.38 RPM ratio (pull-down/input); “GATGATTGTTCTCCCAGCTGATGAATTATGTATTTCGAGTAAACAAATTTTCCTAATCTTTCTGTTCAAGCGCCATCTAC”: 4.76 RPM ratio (pull-down/input). Turning to “GATGATTGTTCTCCCAGCTGATGAATTTGGACTGTCGAGTAAACAAATTTTCCTAATCTTTCTGTTCAAGCGCCATCTAC”, the binding signal is 0.82 RPM ratio (pull-down/input). Next, “GATGATTGTTCTCCCAGCTGATGAATTCAGCATCTCGAGTAAACAAATTTTCCTAATCTTTCTGTTCAAGCGCCATCTAC”: 6.49 RPM ratio (pull-down/input).
